Legend:
Assay in all cases: log2 ratio of Biotin-Ahx-Ub-VS probe labelling (fragment/DMSO); higher = less target engagement (more negative = stronger competition), active = hit call of the paper (q ≤ 0.05, log2 ratio ≤ -1)
Settings in all cases: compound concentration: 200 uM; treatment time: 3 h
USP34 = USP34 (UniProt Q70CQ2)
Summary of the method: (§1)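 Average log2 ratios of fragment over vehicle were obtained by unpaired t-test from global-median-normalised Spectronaut label-free quantities. Proteins with ≥2 unique peptides were included. HEK293T lysate (495 µg per sample) was treated in triplicate with fragment at 200 µM or vehicle for 3 h, then with Biotin-Ahx-Ub-VS at 0.5 µM final for 1 h, and labelled DUBs were NeutrAvidin-enriched and run by diaPASEF LC-MS/MS.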

USP36 = target: T1, USP36 (UniProt Q9P275)
T1 sequence (whole entry): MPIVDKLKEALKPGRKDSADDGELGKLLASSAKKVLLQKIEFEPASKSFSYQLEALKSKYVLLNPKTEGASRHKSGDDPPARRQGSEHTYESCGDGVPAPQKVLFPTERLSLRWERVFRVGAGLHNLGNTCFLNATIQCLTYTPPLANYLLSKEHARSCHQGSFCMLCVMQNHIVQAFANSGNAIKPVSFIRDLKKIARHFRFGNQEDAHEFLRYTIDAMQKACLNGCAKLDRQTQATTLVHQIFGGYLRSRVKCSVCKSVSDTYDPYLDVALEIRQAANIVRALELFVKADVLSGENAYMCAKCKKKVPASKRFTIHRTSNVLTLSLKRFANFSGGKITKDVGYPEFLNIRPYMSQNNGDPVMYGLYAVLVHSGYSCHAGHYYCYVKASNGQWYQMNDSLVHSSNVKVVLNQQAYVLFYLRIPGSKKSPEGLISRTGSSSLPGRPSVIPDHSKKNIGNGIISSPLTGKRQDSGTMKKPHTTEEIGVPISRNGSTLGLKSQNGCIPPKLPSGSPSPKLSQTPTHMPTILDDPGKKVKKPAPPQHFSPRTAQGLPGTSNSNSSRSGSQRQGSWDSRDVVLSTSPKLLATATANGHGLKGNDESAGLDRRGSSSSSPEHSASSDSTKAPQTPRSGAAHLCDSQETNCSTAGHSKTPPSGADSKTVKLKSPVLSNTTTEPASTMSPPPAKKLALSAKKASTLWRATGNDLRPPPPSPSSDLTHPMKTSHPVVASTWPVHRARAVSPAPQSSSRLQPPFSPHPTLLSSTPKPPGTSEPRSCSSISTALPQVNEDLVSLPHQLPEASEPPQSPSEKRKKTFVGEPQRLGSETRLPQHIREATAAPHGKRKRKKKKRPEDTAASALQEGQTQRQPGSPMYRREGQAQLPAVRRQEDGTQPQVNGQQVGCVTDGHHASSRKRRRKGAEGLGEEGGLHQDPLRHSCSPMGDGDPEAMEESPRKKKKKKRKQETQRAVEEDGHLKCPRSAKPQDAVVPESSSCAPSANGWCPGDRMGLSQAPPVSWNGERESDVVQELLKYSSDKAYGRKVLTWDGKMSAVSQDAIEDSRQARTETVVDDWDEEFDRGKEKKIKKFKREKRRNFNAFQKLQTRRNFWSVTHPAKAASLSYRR
Summary of the method: as §1

USP38 = target: T2, USP38 (UniProt Q8NB14)
T2 sequence (whole entry): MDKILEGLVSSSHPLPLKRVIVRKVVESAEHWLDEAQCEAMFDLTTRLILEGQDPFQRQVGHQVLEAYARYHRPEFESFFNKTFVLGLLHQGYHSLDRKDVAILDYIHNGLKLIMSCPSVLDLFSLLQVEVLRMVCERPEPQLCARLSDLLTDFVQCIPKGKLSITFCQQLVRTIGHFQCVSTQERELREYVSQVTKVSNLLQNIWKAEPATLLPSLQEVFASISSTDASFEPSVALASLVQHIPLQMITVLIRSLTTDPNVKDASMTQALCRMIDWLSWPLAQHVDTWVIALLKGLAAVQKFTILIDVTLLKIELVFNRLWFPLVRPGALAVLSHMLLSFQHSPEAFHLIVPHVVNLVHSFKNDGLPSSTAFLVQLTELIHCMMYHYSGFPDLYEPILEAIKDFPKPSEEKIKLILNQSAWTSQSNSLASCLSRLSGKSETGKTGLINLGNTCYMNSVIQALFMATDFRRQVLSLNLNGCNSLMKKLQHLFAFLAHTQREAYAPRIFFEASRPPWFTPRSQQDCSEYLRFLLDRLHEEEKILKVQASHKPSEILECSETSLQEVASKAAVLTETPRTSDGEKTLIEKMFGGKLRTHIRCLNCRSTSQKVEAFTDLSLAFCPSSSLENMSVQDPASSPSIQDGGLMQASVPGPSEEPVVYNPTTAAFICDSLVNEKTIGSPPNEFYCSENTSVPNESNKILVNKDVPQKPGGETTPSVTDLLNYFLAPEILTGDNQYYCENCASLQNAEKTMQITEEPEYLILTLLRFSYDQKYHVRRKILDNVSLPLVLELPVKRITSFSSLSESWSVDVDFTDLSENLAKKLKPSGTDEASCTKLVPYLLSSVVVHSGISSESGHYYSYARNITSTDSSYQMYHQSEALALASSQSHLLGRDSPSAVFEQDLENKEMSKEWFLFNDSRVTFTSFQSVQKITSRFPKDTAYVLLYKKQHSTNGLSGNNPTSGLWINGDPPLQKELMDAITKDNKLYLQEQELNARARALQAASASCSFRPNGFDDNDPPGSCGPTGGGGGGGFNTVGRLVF
Summary of the method: as §1

USP39 = target: T3, USP39 (UniProt Q53GS9)
T3 sequence (whole entry): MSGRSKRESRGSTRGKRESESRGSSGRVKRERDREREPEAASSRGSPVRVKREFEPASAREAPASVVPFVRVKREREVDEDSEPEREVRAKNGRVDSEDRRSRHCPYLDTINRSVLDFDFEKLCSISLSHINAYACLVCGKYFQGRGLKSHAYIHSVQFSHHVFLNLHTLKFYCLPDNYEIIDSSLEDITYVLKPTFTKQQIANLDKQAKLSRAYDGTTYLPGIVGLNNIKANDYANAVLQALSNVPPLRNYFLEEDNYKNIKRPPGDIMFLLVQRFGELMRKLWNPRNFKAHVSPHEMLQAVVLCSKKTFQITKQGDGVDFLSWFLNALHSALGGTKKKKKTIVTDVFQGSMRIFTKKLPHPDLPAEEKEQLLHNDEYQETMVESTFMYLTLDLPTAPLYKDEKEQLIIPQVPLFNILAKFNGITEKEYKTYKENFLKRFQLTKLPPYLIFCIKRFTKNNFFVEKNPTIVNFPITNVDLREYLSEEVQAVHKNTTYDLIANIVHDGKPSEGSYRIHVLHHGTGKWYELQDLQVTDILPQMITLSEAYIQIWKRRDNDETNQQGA
Summary of the method: as §1

USP4 = target: T4, USP4 (UniProt Q13107)
T4 sequence (whole entry): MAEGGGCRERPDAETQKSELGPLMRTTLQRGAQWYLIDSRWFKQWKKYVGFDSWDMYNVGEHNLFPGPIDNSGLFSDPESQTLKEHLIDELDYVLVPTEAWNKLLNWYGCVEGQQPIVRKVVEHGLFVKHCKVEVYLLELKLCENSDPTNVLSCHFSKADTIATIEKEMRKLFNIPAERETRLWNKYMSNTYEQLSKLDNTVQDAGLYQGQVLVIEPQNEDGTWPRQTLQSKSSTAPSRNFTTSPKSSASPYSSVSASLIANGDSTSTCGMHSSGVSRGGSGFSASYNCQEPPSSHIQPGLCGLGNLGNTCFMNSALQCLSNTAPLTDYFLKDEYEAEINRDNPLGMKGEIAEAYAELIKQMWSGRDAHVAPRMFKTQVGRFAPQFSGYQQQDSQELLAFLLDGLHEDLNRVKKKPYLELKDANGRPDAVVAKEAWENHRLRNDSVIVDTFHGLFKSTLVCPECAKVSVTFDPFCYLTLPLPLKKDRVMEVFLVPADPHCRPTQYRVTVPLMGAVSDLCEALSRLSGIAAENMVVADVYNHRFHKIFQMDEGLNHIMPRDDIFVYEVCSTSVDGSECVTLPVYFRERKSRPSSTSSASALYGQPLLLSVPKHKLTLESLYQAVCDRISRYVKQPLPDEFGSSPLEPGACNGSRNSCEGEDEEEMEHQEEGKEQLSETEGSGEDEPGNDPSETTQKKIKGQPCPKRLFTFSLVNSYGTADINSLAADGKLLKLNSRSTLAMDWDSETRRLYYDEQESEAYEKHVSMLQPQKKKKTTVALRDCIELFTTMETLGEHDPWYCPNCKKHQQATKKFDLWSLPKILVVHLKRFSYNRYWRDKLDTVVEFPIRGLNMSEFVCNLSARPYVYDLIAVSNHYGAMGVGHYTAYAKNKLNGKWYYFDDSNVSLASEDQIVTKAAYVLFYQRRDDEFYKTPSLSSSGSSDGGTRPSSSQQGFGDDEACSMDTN
Summary of the method: as §1

Measured: log2 ratio of Biotin-Ahx-Ub-VS probe labelling

Sequence of USP34 (Q70CQ2 whole entry, the tested form may be a part): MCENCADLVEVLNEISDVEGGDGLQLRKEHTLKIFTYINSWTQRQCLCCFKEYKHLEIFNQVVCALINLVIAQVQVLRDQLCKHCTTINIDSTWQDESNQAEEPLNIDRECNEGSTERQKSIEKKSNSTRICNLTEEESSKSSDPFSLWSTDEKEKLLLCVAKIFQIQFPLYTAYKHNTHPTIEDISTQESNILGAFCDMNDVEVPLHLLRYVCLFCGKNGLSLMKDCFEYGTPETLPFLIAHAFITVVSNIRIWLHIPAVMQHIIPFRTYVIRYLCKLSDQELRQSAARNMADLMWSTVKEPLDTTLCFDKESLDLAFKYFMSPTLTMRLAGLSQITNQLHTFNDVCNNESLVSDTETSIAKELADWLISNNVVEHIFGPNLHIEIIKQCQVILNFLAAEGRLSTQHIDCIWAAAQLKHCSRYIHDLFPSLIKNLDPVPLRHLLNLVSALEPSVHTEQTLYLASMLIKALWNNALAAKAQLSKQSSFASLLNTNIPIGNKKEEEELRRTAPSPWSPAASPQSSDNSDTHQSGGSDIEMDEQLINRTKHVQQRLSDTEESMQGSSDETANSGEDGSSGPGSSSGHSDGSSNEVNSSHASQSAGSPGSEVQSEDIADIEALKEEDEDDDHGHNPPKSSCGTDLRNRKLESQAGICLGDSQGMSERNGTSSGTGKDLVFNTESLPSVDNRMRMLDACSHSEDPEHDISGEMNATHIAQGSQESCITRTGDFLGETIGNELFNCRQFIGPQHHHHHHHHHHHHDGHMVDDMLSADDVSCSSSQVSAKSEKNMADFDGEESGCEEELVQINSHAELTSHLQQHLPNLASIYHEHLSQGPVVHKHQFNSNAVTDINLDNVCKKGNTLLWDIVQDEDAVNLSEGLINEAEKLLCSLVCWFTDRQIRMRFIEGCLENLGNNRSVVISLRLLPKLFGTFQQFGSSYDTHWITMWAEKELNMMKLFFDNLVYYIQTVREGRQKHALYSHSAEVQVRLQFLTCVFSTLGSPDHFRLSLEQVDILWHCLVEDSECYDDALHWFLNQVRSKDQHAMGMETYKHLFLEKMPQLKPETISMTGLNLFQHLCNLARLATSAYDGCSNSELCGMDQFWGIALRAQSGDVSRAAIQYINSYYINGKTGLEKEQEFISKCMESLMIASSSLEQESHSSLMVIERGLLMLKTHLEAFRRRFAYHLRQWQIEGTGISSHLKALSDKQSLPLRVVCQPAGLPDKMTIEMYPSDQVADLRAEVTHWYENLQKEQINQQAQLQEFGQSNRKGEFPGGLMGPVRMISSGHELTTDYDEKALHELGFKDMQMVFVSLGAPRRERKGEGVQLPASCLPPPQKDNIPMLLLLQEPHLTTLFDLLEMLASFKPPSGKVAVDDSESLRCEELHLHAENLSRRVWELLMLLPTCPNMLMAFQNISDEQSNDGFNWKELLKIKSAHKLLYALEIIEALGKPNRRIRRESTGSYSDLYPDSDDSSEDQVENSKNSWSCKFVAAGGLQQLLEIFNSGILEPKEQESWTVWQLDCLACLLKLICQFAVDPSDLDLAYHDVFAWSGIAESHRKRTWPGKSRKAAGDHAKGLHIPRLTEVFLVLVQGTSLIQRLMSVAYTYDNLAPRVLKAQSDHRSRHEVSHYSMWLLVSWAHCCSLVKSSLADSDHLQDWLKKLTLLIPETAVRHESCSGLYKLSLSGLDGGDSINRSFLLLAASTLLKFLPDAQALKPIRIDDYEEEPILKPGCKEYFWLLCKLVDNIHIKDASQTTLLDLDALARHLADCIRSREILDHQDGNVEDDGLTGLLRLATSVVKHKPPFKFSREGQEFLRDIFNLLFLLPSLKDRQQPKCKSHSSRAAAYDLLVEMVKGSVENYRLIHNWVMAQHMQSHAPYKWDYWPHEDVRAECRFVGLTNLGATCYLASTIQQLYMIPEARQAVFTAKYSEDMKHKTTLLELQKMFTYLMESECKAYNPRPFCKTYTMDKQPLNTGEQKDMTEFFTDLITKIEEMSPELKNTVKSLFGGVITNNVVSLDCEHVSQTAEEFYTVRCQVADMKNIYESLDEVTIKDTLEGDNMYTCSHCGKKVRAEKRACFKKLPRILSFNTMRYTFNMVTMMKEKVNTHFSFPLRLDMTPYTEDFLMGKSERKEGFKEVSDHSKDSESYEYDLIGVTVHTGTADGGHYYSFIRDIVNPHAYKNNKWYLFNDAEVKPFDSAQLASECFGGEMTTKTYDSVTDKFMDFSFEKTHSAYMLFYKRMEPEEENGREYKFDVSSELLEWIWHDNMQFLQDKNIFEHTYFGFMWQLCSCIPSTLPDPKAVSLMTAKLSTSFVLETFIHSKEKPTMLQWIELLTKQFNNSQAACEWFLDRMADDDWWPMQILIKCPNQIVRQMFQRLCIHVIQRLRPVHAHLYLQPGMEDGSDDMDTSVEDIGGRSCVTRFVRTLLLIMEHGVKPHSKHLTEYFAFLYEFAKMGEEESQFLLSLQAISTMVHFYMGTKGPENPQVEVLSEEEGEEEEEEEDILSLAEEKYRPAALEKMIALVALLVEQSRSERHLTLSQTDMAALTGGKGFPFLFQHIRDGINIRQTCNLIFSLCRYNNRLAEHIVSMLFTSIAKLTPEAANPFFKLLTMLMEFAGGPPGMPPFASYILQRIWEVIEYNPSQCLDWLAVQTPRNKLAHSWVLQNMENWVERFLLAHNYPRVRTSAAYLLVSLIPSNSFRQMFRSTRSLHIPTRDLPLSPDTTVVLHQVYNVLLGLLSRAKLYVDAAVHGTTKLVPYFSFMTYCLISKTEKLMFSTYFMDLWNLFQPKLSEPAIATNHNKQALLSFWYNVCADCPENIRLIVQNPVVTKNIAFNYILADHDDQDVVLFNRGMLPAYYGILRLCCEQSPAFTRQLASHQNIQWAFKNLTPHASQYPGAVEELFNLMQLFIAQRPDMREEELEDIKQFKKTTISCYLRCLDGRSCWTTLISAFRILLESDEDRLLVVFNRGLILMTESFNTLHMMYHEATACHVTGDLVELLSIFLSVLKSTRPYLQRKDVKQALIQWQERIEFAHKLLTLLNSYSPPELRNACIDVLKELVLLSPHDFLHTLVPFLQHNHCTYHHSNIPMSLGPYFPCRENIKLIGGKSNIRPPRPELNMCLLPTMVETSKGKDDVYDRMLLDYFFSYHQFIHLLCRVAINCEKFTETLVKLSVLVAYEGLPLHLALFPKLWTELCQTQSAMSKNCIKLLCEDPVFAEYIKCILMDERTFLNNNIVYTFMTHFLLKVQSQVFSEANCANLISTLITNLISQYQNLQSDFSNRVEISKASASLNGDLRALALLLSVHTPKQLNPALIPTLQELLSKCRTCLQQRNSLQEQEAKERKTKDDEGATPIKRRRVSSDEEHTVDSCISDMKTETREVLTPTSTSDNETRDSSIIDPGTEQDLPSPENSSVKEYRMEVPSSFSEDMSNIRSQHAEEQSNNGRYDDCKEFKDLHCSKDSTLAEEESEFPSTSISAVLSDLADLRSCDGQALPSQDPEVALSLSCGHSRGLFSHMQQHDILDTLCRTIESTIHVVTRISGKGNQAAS

CCc1c[nH]c(CNC(=O)CCl)n1.Cl
inactive: USP34 -0.213 | USP36 -0.245 | USP38 -0.15 | USP39 0.178 | USP4 -0.159

Reference: the supplement of paper PMC11732987, “Enantioselective OTUD7B fragment discovery through chemoproteomics screening and high-throughput optimisation” (Communications Chemistry, 2025)
